BAP1 block: blocks human BAP1 ubiquitin-AMC hydrolysis. Q92560. recombinant BAP1, Ub-AMC hydrolysis fluorescence kinetic; hits give low values. calls only at 20 µM. 0.48% of 72,000 active;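 active means activity remaining at or below 50% of control, provided the compound also passes the data quality filters; inactive means the rest, including low values that fail the filters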
WNV protease inh: inhibitors of West Nile virus NS2B-NS3 protease. AID 577. z-score (concentration not given with the values). 0.18% of 65,000 active. P06935. WNV NS2B-NS3 protease, fluorogenic substrate Ex360/Em465; hits give low values; in the data active means z-score below about -3
M1 ag: activates the M1 muscarinic receptor. CHO-M1 cells, Fluo-4 calcium fluorescence, agonist mode; hits give high values. B-score at 10 µM. 3% of 64,000 active;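 active means fluorescence rise, raw or as B-score row- and column-corrected plate score, outside the 99.7% band of its plate's samples, either direction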
Abs 340nm: compounds absorbing at 340 nm; compound absorbance at 340 nm, fold over control; fold change at 10 µM; 65,000 tested, under 10 active; AID 708;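 active means at 10 µM dose, initial 340 nm absorbance at least 2 fold that of control wells; inactive means change under 2 fold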;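 further: initial absorbance extrapolated from kinetic A340 decline of NADH oxidation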
M1 antag: antagonists of rat M1 muscarinic receptor; B-score at 10 µM; CHO-M1 cells, Fluo-4 calcium, ACh EC80 antagonist mode; hits give low values; P08482; AID 628; 3.4% of 64,000 active;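 active means calcium fluorescence response, raw or row-and-column corrected B-score, differing from the plate sample mean either way at a set confidence level, mostly lower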
Target sequence (P08482 whole entry, looked up): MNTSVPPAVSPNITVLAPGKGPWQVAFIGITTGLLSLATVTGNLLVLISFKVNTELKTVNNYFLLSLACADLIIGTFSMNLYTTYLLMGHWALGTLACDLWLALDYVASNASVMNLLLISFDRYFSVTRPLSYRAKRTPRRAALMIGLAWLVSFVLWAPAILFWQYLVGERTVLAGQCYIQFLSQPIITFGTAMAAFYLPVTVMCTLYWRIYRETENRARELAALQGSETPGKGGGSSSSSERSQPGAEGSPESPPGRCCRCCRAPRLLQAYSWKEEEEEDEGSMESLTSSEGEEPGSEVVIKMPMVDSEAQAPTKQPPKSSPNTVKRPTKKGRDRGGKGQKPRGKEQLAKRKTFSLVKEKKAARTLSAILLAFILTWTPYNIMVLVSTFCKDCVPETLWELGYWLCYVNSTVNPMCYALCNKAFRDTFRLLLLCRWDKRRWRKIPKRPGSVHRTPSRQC
Autofluor 339: intrinsic fluorescence of library compounds, ex339/em460 – biochemical, MLSMR library, data from DPM-DC assay, artefact control, profiling panel | compound autofluorescence, ex339/em460 nm, NADH buffer; hits give high values; 1 = no-compound wells, NADH background | fluorescence fold increase at 10 µM | 5.5% of 65,000 active;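 active means at 10 µM, mean starting fluorescence two-fold or more over control wells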;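 further: signal is the first read of a kinetic run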
Numbers stand for hits; n = inactive; x = no result given. A selection: hits, their analogues and other compounds. The true share with any hit is near 9.7%.

SMILES | BAP1 block | WNV protease inh | M1 ag | Abs 340nm | M1 antag | Autofluor 339
O=C(Cc1ccccc1)Nc1ccc2oc(-c3cccnc3)nc2c1 | n | n | n | n | n | 2.3
Cc1csc2ncc(C(=O)Nc3ccon3)c(=O)n12 | x | n | n | n | n | 4.8
Cc1cccc(OCC(=O)Nc2ccc(N3CCCC3)cc2)c1C | n | n | n | n | n | n
CCOC(=O)c1c(NC(=O)C2CCCCC2)sc(C(=O)Nc2ccccc2F)c1C | n | x | x | x | x | x
CCOC(=O)c1ccc(Nc2cc(C)nc(-c3ccccc3O)n2)cc1 | n | n | x | n | x | n
COCc1cc(C)[nH]c(=O)c1C#N | n | n | n | n | n | 2.2
N#Cc1c(NC(=O)c2ccc(Br)o2)n(-c2ccccc2)c2nc3ccccc3nc12 | n | n | 42 | n | n | 3
CCc1[nH]nc2c1C(c1ccc(Br)s1)C(C#N)=C(N)O2 (stereo not given) | n | n | n | n | 2.5 | n
COc1cc(C2CC(C(F)(F)F)n3ncc(C(=O)NC(C)(C)C)c3N2)cc(OC)c1OC (stereo not given) | n | x | x | x | x | x
O=C(Nc1nnc(-c2ccncc2)s1)C1CCCO1 (stereo not given) | x | n | n | n | n | 3.7
COc1ccc(-c2ccc(-c3noc(C(C)C)n3)c(OC)n2)cc1 | x | n | n | n | n | 4
COc1ccc(C2C=C(c3ccc(Br)cc3)Nc3nc(N4C(=O)CCC4=O)nn32)cc1 (stereo not given) | n | n | 21 | n | n | 3.9
CN1CCN(Cc2c(O)ccc3c(=O)c(-c4ccc(Cl)cc4)coc23)CC1 | n | x | x | x | x | x
CCc1cc(=O)oc2cc3oc(C)c(C)c3cc12 | n | n | n | n | n | n
COc1ccc(NC(=O)CCc2nc(-c3ccc(C)cc3)no2)cc1Cl | n | n | n | n | n | n
Cc1ccccc1OCCNC(=O)CNC(=O)c1ccccc1O | n | n | n | n | n | 3.7
CCS(=O)(=O)Nc1ccc(I)cc1 | n | x | x | x | x | x
COc1cccc2[nH]c3c(N4CCN(Cc5ccc6c(c5)OCO6)CC4)ncnc3c12 | x | n | n | n | n | 3.9
COC(=O)CSc1nc(N2CCOCC2)c2c(c1C#N)CC(C)(C)N(C)C2 | n | n | n | n | n | 2.1
O=C(CN1CCN(C(c2ccccc2)c2ccccc2)CC1)NC(=O)NCc1ccco1 | n | n | -3.2 | n | n | n
Cc1cccn2c(=O)c3cc(C(=O)N4CCN(c5ccccc5)CC4)n(C)c3nc12 | x | n | n | n | n | 5
CCC(C(=O)Nc1cccc([N+](=O)[O-])c1)(C(F)(F)F)C(F)(F)F | n | x | x | x | x | x
O=C(OCCN1C(=O)c2ccccc2C1=O)c1cc(=O)[nH]c2ccccc12 | n | n | n | n | n | n
CCCCN(CC)CCNC(=O)C1c2cc(OC)c(OC)cc2C(=O)N2CCc3ccccc3C12 (stereo not given) | n | n | n | n | n | n
CCOC(=O)c1c(C)n(-c2ccc(Cl)cc2)c2ccc(OC)cc12 | n | x | x | x | x | x
SMILES | BAP1 block | WNV protease inh | M1 ag | Abs 340nm | M1 antag | Autofluor 339
CCN1C(=O)c2ccccc2S(=O)c2ccc(C(=O)N3CCCCCC3)cc21 (stereo not given) | n | n | n | n | n | n
Nc1nc2ccccc2nc1N | n | n | n | n | n | 2.1
O=C(Cc1ccc(Cl)cc1)Nc1ccc2oc(-c3ccncc3)nc2c1 | n | n | n | n | n | 3.6
Cc1ccc(NC(=O)c2cccc(C(=O)Nc3ccc(C)cc3[N+](=O)[O-])n2)c([N+](=O)[O-])c1 | n | x | x | x | x | x
Cc1cc(=O)oc2[nH]c(=S)[nH]c(=O)c12 | n | x | x | x | x | x
Cc1ccc(C)c(Cc2c(C)nc3c(C(=O)N4CCOCC4)cnn3c2C)c1 | n | n | n | n | n | 3.8
Cn1c(=O)c2c(nc(NCCCN3CCOCC3)n2Cc2ccc(Cl)cc2)n(C)c1=O | n | n | n | n | n | n
CCCCC(=O)Nc1cc2nn(-c3ccc(OC)cc3)nc2cc1C | x | n | n | n | n | 3.61
C=CCOC(=O)Nc1c(C(=O)OC)[nH]c2ccccc12 | n | n | n | n | n | n
Cc1cc(Nc2cccc(F)c2)nc(-c2ccccc2O)n1 | n | n | n | n | n | n
O=C(CC1(O)C(=O)N(Cc2ccc3c(c2)OCO3)c2ccccc21)c1ccccc1 (stereo not given) | n | n | n | n | n | n
COC(=O)C1=C(C)NC(C)=C(C(=O)OCCCBr)C1c1cccc([N+](=O)[O-])c1 (stereo not given) | n | x | x | x | x | x
Cc1ccc2nc(Nc3ncc4c(n3)CCCC4=O)nc(C)c2c1 | n | n | n | n | -2.7 | n
CCCn1c(SCC(=O)N2CCN(c3ccc(OC)cc3)CC2)nc2c1c(=O)n(C)c(=O)n2C | n | n | 9.6 | n | n | n
COc1ccc2oc(=O)c(-c3nc4ccccc4[nH]3)cc2c1 | n | x | x | x | x | x
Cc1cc(N2CCN(C(c3ccccc3)c3ccc(Cl)cc3)CC2)n2ncnc2n1 (stereo not given) | n | n | n | n | n | n
O=c1cc(Cn2ccnc2)c2cc3c(cc2o1)CCC3 | n | n | n | n | n | 2.2
CN1C(=O)c2ccc(N(C)C)cc2C1=O | n | n | n | n | n | n
COCc1cc(=O)n2[nH]c(-c3ccccc3)cc2n1 | n | n | n | n | n | 2.1
COc1ccccc1C1Oc2ccccc2C2CC(c3ccc(Cl)cc3)=NN21 (stereo not given) | n | x | x | x | x | x
O=C(Nc1ccccc1)c1ccccc1O | n | n | n | n | n | 2.1
CCn1c(SCC(=O)Nc2ccc(NC(=O)c3ccco3)c(OC)c2)nc2ccccc2c1=O | n | n | n | n | n | 5.24
COc1ccc(CNc2oc(-c3cccc4ccccc34)nc2C#N)cc1 | x | n | n | n | n | 3.02
CCCCn1c(SCC(=O)Nc2cc(NC(=O)c3ccco3)ccc2C)nc2ccccc2c1=O | x | n | n | n | n | n
CCOC(=O)Nc1c(C(=O)OC)[nH]c2cc(OC)ccc12 | n | n | n | n | n | n
SMILES | BAP1 block | WNV protease inh | M1 ag | Abs 340nm | M1 antag | Autofluor 339
COc1ccc(Nc2oc(-c3cccs3)nc2C#N)cc1 | n | n | n | n | n | n
CCC1(C)Cc2c(sc3[nH]c(=O)[nH]c(=O)c23)CS1 (stereo not given) | n | n | n | n | n | 2.28
CN(C)CCNC(=O)c1coc(=O)c(Br)c1 | x | n | n | n | n | 3.7
CCN(Cc1cc2cc(C)ccc2[nH]c1=O)C(=O)c1cccc(OC)c1 | n | n | n | n | n | n
CC(C)C[C@H](NC(=O)OC(C)(C)C)c1nnc(SCc2cccc(F)c2)o1 | n | n | n | n | n | n
O=C(Cn1ccc([N+](=O)[O-])n1)Nc1ccc(I)cc1 | n | x | x | x | x | x
c1ccc(CCCNc2ncnc3nc[nH]c23)cc1 | n | n | n | n | n | n
CCOC(=O)c1[nH]c2cc3c(cc2c1NC(=O)CN1CCC(C)CC1)OCO3 | n | n | n | n | n | 2.3
CCOCCCNC(=O)c1cc2c(=O)n3cccc(C)c3nc2n1C | x | n | n | n | n | 2.1
CCCCCOC(=O)C1=C(C)N(C)C(=O)NC1c1ccccc1Cl (stereo not given) | n | x | x | x | x | x
O=C(NCc1ccccc1Cl)c1cnn2cccnc12 | n | n | n | n | n | 2.2
O=C(NCCc1c[nH]c2ccccc12)c1cccnc1 | n | n | n | n | n | n
Cn1ccccc1=Nc1cccc[n+]1C | n | x | x | x | x | x
O=C1Nc2cc(Cl)cnc2N2CCCC12 (stereo not given) | n | n | 13 | n | n | n
COCc1nc(-c2ccc(-c3ccc(OC)cc3)nc2OC)no1 | x | n | n | n | n | 2.1

Compound activity (PubChem)
